# According to PubChem BioAssay AID1117319 (Southern Research Institute, 2015):
# Several values for one entry are separate records, joined by “and”; a condition that tells them apart may be missing. Equal values may be shown once. Screen size: about 260,000 compounds; about 1,500 (0.58%) were called active. Not shown: some 5% with an inconclusive outcome.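 The calls were made as follows: active = inhibition above a set limit at one or more doses, reproduced on every date tested; inconclusive = results disagree between test dates, or hit never tested in dose response; inactive = the rest.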 Only a sample is shown. Potency and affinity values are given separately.
# Target: Virion infectivity factor (Human immunodeficiency virus type 1 group M subtype B (isolate BH10)) + Virion infectivity factor (Human immunodeficiency virus type 1 group M subtype B (isolate BRU/LAI)) + Virion infectivity factor (Human immunodeficiency virus type 1 group M subtype B (isolate PCV12)) + Virion infectivity factor (Human immunodeficiency virus type 1 group M subtype B (isolate HXB2)) + DNA dC->dU-editing enzyme APOBEC-3G (Homo sapiens) (UniProt P69720+P69721+P69722+P69723+Q9HC16)
# Assay: HIV-1 Vif–A3G interaction blockers – biochemical, TR-FRET, GST-Vif 1-94, biotin-A3G peptide, dose response retest, primary screen (AID 1117319);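 also: Vif residues 1-94 fused to GST binding biotinylated APOBEC3G peptide 110-148; 0% = full assay without inhibitor and 100% = GST in place of GST-Vif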
# Details: TR-FRET GST-Vif / biotin-A3G peptide binding; active compounds read high
row,SMILES,inhibition
1,CNCc1ccccc1Sc1cccc(O)c1,-4.96% (inactive)
2,CNCc1ccccc1Sc1ccc(OC)cc1,4.31% (inactive)
3,CNCc1ccccc1Sc1cccc2ccccc12,-4.29% (inactive)
4,Cc1ccc(O)c(Sc2cc(C)ccc2O)c1,3.64% (inactive)
5,O=C(COc1cc(F)ccc1[N+](=O)[O-])Nc1ccc2c(c1)OCO2,-6.99% (inactive)
6,CNCCCOc1cccc(Oc2ccccc2)c1,9.66% (inactive)
7,COc1cccc2cc(C(=O)c3ccccc3)oc12,-4.51% (inactive)
8,O=C(NCc1ccc2c(c1)OCO2)c1ccccn1,10.1% (inactive)
9,O=C(Nc1ccc2c(c1)OCO2)c1cc2ncc(Br)cn2n1,6.91% (inactive)
10,O=C(NN1CCOCC1)c1cc(-c2ccc(Cl)c(Cl)c2)nc2ccccc12,-15.2% (inactive)
11,CC1CC(OCC(O)CN2CCOCC2)CC(C)(C)C1 (centres undefined),-2.99% (inactive)
12,N#CCC(=O)Nc1ccc(C(=O)OC(C(=O)Nc2cc(C(F)(F)F)ccc2Cl)c2ccccc2)cc1 (centres undefined),6.13% (inactive)
13,CCOC(=O)C(=NC1CCS(=O)(=O)C1)NNc1cc(Cl)ccc1Cl (centres undefined),11.7% (inactive)
14,COC(=O)Cn1ncn2cccc2c1=O,31% (inactive)
15,CCOC(=O)CCCn1ncn2c(cc3occc32)c1=O,7.22% (inactive)
16,CC1CCCCC1NC(=O)CCNS(=O)(=O)c1ccc2c(c1)CCC(=O)N2 (centres undefined),6.16% (inactive)
17,CCCn1nc(C(=O)Nc2cccc(C(=O)OC)c2)c2ccccc2c1=O,0.28% (inactive)
18,COC(=O)c1ccc(C)c(NC(=O)c2nn(C)c(=O)c3ccccc23)c1,0.46% (inactive)
19,CCN(C(=O)C1CCCCC1)c1nnc(-c2cccnc2)s1,-11.9% (inactive)
20,O=C(C1CCCN1S(=O)(=O)c1cccc2cccnc12)N1CCc2ccccc2C1 (centres undefined),8.45% (inactive)
21,O=C(C1CCN(S(=O)(=O)c2cccc3cccnc23)CC1)N1CCN(c2ccccc2)CC1,3.12% (inactive)
22,O=C1CCCN1CCCNC(=S)Nc1cccc2ccccc12,30.4% (inactive)
23,CC(C)OC(=O)CSc1nnc(-c2ccncc2)n1N,-2.43% (inactive)
24,O=c1cc(CN2CCc3ccccc32)nc2sccn12,23.2% (inactive)
25,O=c1cc(CN2CCCc3ccccc32)nc2sccn12,22% (inactive)

row,SMILES,inhibition
1,Cc1ccc(CCNc2ncnc(Cl)c2N)cc1,-3.15% (inactive)
2,Cc1nn(C)cc1/C=N\NC(=O)c1ccc(Cn2cc(Cl)cn2)cc1,-3.19% (inactive)
3,COc1cccc(C(C#N)N2N=C(C)CC2(C)C)c1O (centres undefined),-2.38% (inactive)
4,COc1cc(C(C#N)N2CCCCC2)ccc1O (centres undefined),7.46% (inactive)
5,O=S(=O)(Nc1cccc(-n2cnnn2)c1)c1ccccc1F,-7.41% (inactive)
6,Oc1c(C=Nc2ccccc2)sc2ccccc12,-6.91% (inactive)
7,COc1ccc(N=Cc2sc3ccccc3c2Cl)cc1,0.88% (inactive)
8,CCCOc1ccc(NC(N)=O)cc1OCCC,0.61% (inactive)
9,C=C1CCN([C@H](C(=O)NCc2ccc(OC)cc2)C(C)C)S(=O)(=O)c2ccccc21,2.28% (inactive)
10,CCCn1nnc(NC(=O)c2ccc(-c3cc(Cl)ccc3Cl)o2)n1,3.66% (inactive)
11,O=C(NNC(=O)c1ccc(Cl)c(Cl)c1)c1cccnc1,-10.1% (inactive)
12,COCc1nnc(NS(=O)(=O)c2ccc(Cl)cc2)s1,-13.7% (inactive)
13,Nc1ccc(S(=O)C(F)(F)F)cc1 (centres undefined),-4.35% (inactive)
14,Cc1ccnc2ccc(P(=O)(c3ccccc3)c3ccccc3)cc12,-4.5% (inactive)
15,CC[n+]1ccc(C[n+]2ccccc2)c2ccccc21,31.8% (inactive)
16,Cc1cc[n+](CCC(=O)O)c2ccccc12,27.6% (inactive)
17,CC(C)CN(C(=O)COC(=O)Cc1c[nH]c2ccccc12)C1CCS(=O)(=O)C1 (centres undefined),-1.62% (inactive)
18,Cn1cnc([N+](=O)[O-])c1C(=O)Nc1cccc([N+](=O)[O-])c1,-0.16% (inactive)
19,CCc1ccc(NC(=O)CSCc2ccc(C(=O)O)cc2)cc1,2.67% (inactive)
20,O=C(/C(=C(\[O-])c1ccccc1)[n+]1ccc2ccccc2c1)c1ccc(Cl)cc1,-6.22% (inactive)
21,Cc1cc(C)c(S(=O)(=O)Nc2cc(SCC(=O)O)c(O)c3ccccc23)cc1C,29.4% (inactive)
22,Cc1ccc(C)c(S(=O)(=O)Nc2cc(SCC(=O)O)c(O)c3ccccc23)c1,30.9% (inactive)
23,COC(=O)c1cc2sccc2n1CC(=O)Nc1ccc(OC)c(OC)c1OC,-6.58% (inactive) and -2.62% (inactive)
24,Cc1ccc(-c2nnc3n2CCCCC3)cc1,32.1% (inactive)
25,C1CCc2nnc(-c3nnc4n3CCCCC4)n2CC1,-7.36% (inactive)

row,SMILES,inhibition
1,O=C(Nc1cccc2nsnc12)c1ccc2c(c1)OCO2,-0.24% (inactive)
2,COc1cccc(OCC(O)CN2CCN(c3ccc(Cl)cc3)CC2)c1 (centres undefined),2.34% (inactive)
3,COc1ccc(O)c(/C=N/c2sc(C)c(C)c2C#N)c1,10.1% (inactive)
4,COc1ccc(S(=O)(=O)N2CCOCC2)cc1C(=O)Nc1cc(C)on1,2.2% (inactive)
5,Cc1nn(-c2ccccc2)c(Cl)c1C1C(C#N)=C(N)Oc2c1c(C)nn2-c1ccccc1 (centres undefined),2.03% (inactive)
6,CCOC(=O)C1=C(C)OC(N)=C(C#N)C1c1c(C)nn(-c2ccc(C)cc2)c1Cl (centres undefined),1.7% (inactive)
7,CC(=O)c1cccc(OCc2cc(C(=O)N(C)Cc3nccs3)no2)c1,-3% (inactive)
8,CC(C)(C)c1ccc(N2C(=O)CC(C/C=C/c3ccccc3)C2=O)cc1 (centres undefined),-5.69% (inactive)
9,O=C(COC(=O)c1ccc(S(=O)(=O)Nc2ccccc2)cc1)NCc1ccco1,3.75% (inactive)
10,O=C(COC(=O)c1ccc(NS(=O)(=O)c2cccs2)cc1)NCC1CCCO1 (centres undefined),-1.37% (inactive)
11,CC1CC(=O)Nc2ccccc2N1C(=O)CN1C(=O)C(=O)N(C)C1=O (centres undefined),3.84% (inactive)
12,CC(=O)Nc1ccc(/C=N/Nc2nncc3ccccc23)cc1,-1.2% (inactive)
13,Cc1cccc(C)c1NC(=O)COC(=O)CN1C(=O)C2CCCCC2C1=O (centres undefined),-6.55% (inactive)
14,O=C1C2C3C=CC(C3)C2C(=O)N1c1ccccc1 (centres undefined),23.8% (inactive)
15,O=C1C2C3CCC(CC3)C2C(=O)N1c1ccccc1 (centres undefined),3.86% (inactive)
16,COc1ccc(-c2nc(SC(CC(=O)NCCO)c3cccs3)n[nH]2)cc1 (centres undefined),-4.6% (inactive)
17,Cc1ccc(-c2nnc(N3CCOCC3)c3ccccc23)cc1S(=O)(=O)N(C)C,-45.2% (inactive)
18,Cc1nc(NCCc2ccccc2)c2nnn(Cc3ccccc3)c2n1,-8.97% (inactive)
19,COc1ccc(CC(=O)NCc2ccccc2F)cc1S(=O)(=O)N1CCOCC1,-8.33% (inactive)
20,Cc1ccccc1NC(=O)Cc1nc(COC(=O)COc2cccc(C)c2C)cs1,-1.31% (inactive)
21,Cc1ccc(-c2nn[nH]n2)o1,-6.6% (inactive)
22,COCCNC(=O)/C(C#N)=C/c1ccc(OC(=O)c2cccs2)c(OC)c1,12.9% (inactive)
23,COCCNC(=O)/C(C#N)=C/c1cccc(/C=C(\C#N)C(=O)NCCOC)c1,-1.66% (inactive)
24,CCCN1C2CCCC1CC(NC(=O)c1ccccc1Br)C2 (centres undefined),-0.94% (inactive)
25,COc1cc(C2NC(=O)NC3=C2C(=O)OC3)cc(OC)c1OC (centres undefined),-6.88% (inactive)

row,SMILES,inhibition
1,Cn1cc(C(=O)Nc2ccc(Cl)cc2)c(C(F)(F)F)n1,-6.34% (inactive)
2,Cc1ccc(/C=C2/NC(=O)N(Cc3ccc(Br)cc3)C2=O)o1,18.3% (inactive)
3,COc1ccc(NC(=O)CCC(=O)N/N=C/c2ccc([N+](=O)[O-])s2)cc1,23.7% (inactive)
4,COc1ccc(Sc2ccc(/C=C3\C(=O)NN(c4ccccc4)C3=O)o2)cc1,27.1% (inactive)
5,CCN1C(=O)/C(=C/c2ccc(C)s2)NC1=S,20.4% (inactive)
6,CCCN1C(=O)/C(=C/c2ccc(C)s2)NC1=S,1.31% (inactive)
7,COc1ccc(NCc2ccc([N+](=O)[O-])s2)cc1,-7.61% (inactive)
8,CC(=O)c1sc(NC(=O)c2ccc(F)cc2)nc1-c1ccccc1,-5.82% (inactive)
9,C[C@@H](CO)NC(=O)c1ccc2c3n(nc2c1)-c1ccccc1CO3,-3.9% (inactive)
10,COc1cccc(CN2CCC(n3nccc3NC(=O)C3CC3)CC2)c1,3.21% (inactive)
11,CCCN1CCN(CC(O)COC(c2ccc(OC)cc2)c2ccc(OC)cc2)CC1 (centres undefined),3.65% (inactive)
12,Cc1cccc(NC(=O)c2sc3nc(-c4ccc(F)cc4)cn3c2C)n1,-26.2% (inactive)
13,O=C(NC(=S)Nc1ccccc1N1CCCC1)c1cccc(F)c1,5.9% (inactive)
14,COc1cc(/C=N/Nc2nc(=O)[nH]nc2C)cc([N+](=O)[O-])c1O,5.18% (inactive)
15,O=C(NC1CCCCC1)c1ccccc1NC(=O)C1CC(=O)N(c2ccc(Cl)cc2)C1 (centres undefined),31.5% (inactive)
16,C/C(O)=c1/ccc2cccc3nc(C)nc1c23,32.6% (inactive)
17,NNc1nc(C(F)(F)F)nc2ccccc12,-3.12% (inactive)
18,Cc1ccc(S(=O)(=O)NC2CCCCC2)cc1C(=O)N1CCC(C(N)=O)CC1,-4.11% (inactive)
19,COc1ccccc1-c1coc2c(CN3CCCC(C)C3)c(O)ccc2c1=O (centres undefined),-11.2% (inactive)
20,COCCN(CCOC)Cc1c(O)ccc2c1O/C(=C\c1ccco1)C2=O,25.4% (inactive)
21,Cc1ccc(/C=C2\Oc3c(ccc(O)c3CN3CCN(CCO)CC3)C2=O)cc1,-6.62% (inactive)
22,CCc1ccc(/C=C2\Oc3c(ccc(O)c3CN3CCN(C)CC3)C2=O)cc1,29.7% (inactive)
23,CCN1CCN(Cc2c(O)ccc3c2O/C(=C\c2ccccc2)C3=O)CC1,-1.46% (inactive)
24,CC(C)(C)c1ccc(/C=C2\Oc3c(ccc(O)c3CN3CCN(CCO)CC3)C2=O)cc1,2.03% (inactive)
